Consider four molecules from PubChem BioAssay.

Results filed as inconclusive are left out. Calls of active or inactive are those of the source.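 Rule for the calls, unless noted: active = efflux inhibition above 0.42, the validation set average plus 4 SD; inconclusive = no clear call, values can overlap the other calls; inactive = the rest.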

A short description of test [1]: rapamycin-like changes in RPL19A-GFP expression – cell-based, S. cerevisiae, multiplex flow cytometry, primary screen (AID 1862; in the data active = percent of DMSO control GFP below about 86%;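 note: lower values mimic rapamycin by blocking the RPL19A rise seen in DMSO cells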). The conditions noted are these: S. cerevisiae RPL19A-GFP strain, flow cytometry fluorescence, 3 h; at 10 µM; stronger effect = lower value. (In flow cytometry, cells or beads pass a laser one at a time.)
Test [2] is described as follows: TOR pathway GLN3 branch reporter MEP2-GFP changes – S. cerevisiae, multiplex flow cytometry, primary screen (AID 1867;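 active = GFP response, as percent of the DMSO control, above the screen-wide mean plus 3 SD, about 139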;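 note: median GFP channel fluorescence of barcode-gated MEP2-GFP cells measured by flow cytometry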). The conditions noted are these: S. cerevisiae MEP2-GFP strain, 3 h, at 10 µM, stronger effect = higher value, 100% means same as DMSO wells.
Test [3] in a line: TOR pathway RTG branch CIT2 reporter changes – S. cerevisiae, GFP fusion, multiplex flow cytometry, primary screen (AID 1870;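 active = percent response above a set limit, the screen-wide mean plus 3 SD, cut at about 130% in these data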;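 note: barcoded CIT2-GFP strain pooled with four other GFP strains with rapamycin as positive control; median GFP fluorescence per well over plate mean of DMSO wells so 100% = DMSO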). The following applies: S. cerevisiae CIT2-GFP expression, 3 h, at 10 µM, stronger effect = higher value.
Test [4] is described as follows: TOR pathway LAP4-GFP level changes – S. cerevisiae, multiplex flow cytometry, primary screen (AID 1873;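 active = GFP signal, as percent of the solvent control, above the screen mean plus 3 SD, about 149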). The conditions noted are these: S. cerevisiae LAP4-GFP expression, 3 h, at 10 µM, stronger effect = higher value.
A short description of test [5]: yeast AGP1-GFP level changes, GLN3 branch – cell-based, multiplex flow cytometry, S. cerevisiae, primary screen (AID 1887;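 active = GFP signal above the screen-wide mean plus 3 SD, that is over about 124.5% of the solvent control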;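 note: AGP1-GFP fusion strain of S. cerevisiae within a five-strain barcoded multiplex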). The following applies: 3 h, at 10 µM, stronger effect = higher value.
The nature of test [6]: reduced mouse 2C T cell binding to pMHC/ICAM-1 vesicles – MLPCN validation set, flow cytometry, LFA-1/ICAM-1 modulator project, pilot screen (AID 2523;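 active = response below a set limit, under 55% cells CD8-positive and vesicle-bound, and CD8 cells' 90th-percentile brightness under 279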;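 for vesicle binding response: mean PE anti-B7-1 fluorescence of CD8+ cells relative to row control; 100% = QL9-loaded vesicles with DMSO vehicle in the same plate row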). The following applies: 2C mouse CD8+ T cells, at 7 µM, stronger effect = lower value; double positive events: measured here: CD8+/vesicle+ event percentage.
Test [7] deals with Integrin beta-1 (Homo sapiens) + Integrin alpha-4 (Homo sapiens) (UniProt P13612+P05556). The test can be described thus: alpha4beta1 integrin LIBS antibody binding reduction – U937 cells, HUTS-21 mAb, flow cytometry, validation set, VLA-4 allosteric modulator project, pilot screen (AID 2674;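 active = inhibition above 50%, about 3 SD of the validation set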;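 note: antibody binding induced by the VLA-4 ligand LDV present at three times its Kd; 0% = LDV ligand with antibody and no compound and 100% = antibody without LDV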). The following applies: HUTS-21 LIBS mAb binding, at 6.7 µM, stronger effect = higher value, binding induced by LDV ligand.

The nature of test [8]: calorie-restriction mimetic ROS inhibitors, yeast – validation compound set, pilot screen (AID 2706;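 active = superoxide response below 65% of plate, a cut near 3 SD across the whole screen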;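 note: yeast exposed to compound for one week at 30 degrees C before staining; 100% = mean of all compound wells on the same plate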). The conditions noted are these: S. cerevisiae aging, superoxide DHE fluorescence; at 10 µM; stronger effect = lower value.
The target in test [9] is Beta-adrenergic receptor kinase 1 (Homo sapiens) (UniProt P25098). The test can be described thus: GRK2 binders displacing RNA aptamer, biochemical, validation, human GRK2, bead flow cytometry (AID 488806;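 active = aptamer binding inhibition above 30%, about 3 SD of noise from non-fluorescent compounds; inactive = inhibition at or below 30%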). The following applies: bead-bound GRK2, FAM-aptamer displacement, at 10 µM, stronger effect = higher value.
Test [10] deals with Beta-2 adrenergic receptor (Homo sapiens) (UniProt P07550). The test can be described thus: agonist-induced loss of surface beta2AR – cell-based, FAP fluorogen, flow cytometry, validation set, pilot screen (AID 504459;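 active = percent response above 42, roughly 3 SD of non-fluorescent test compounds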;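 note: agonist-driven loss of surface beta2AR via internalization measured by FAP dye flow cytometry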). The following applies: Am2.2-beta2AR cells, at 10 µM, stronger effect = higher value.
The target in test [11] is AP-2 complex subunit beta (Homo sapiens) (UniProt P63010). The test can be described thus: beta-arrestin/AP2 interaction blockers – biochemical, validation set, GST-AP2 beads, flow cytometry, pilot screen (AID 504541;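 active = inhibition above 54%, about 3 SD of non-fluorescent compounds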;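 note: AP2 carries R879A mutation and is captured from E. coli lysate; bead-bound FITC arrestin peptide fluorescence measuring arrestin peptide binding to AP2; 0% = DMSO wells and 100% = excess unlabeled arrestin peptide control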). The following applies: FITC arrestin peptide, at 10 µM, stronger effect = higher value, AP2 beta2 appendage fragment, R879A mutant.
Test [12] in a line: cytosolic pH regulators acting via V-ATPase – S. cerevisiae, pHLuorin, HTS validation (AID 504600; in the data active = response above about 15%;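 note: plate controls were DMSO for no effect and reference compound for full effect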). The conditions noted are these: V-ATPase proton transport, at 10 µM, stronger effect = higher value.
Test [13] relates to anti-desmoglein-3 scFv antibody binding to human DSG3. The test can be described thus: blockers of pathogenic pemphigus antibody–desmoglein-3 binding – biochemical, validation compound set, bead-based, flow cytometry, pilot screen (AID 588368;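 active = binding below the plate cutoff, the plate median minus 3 SD, with a reading above zero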;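 note: signal is the median channel fluorescence of bead-bound GFP antibody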). The conditions noted are these: Protein G beads, DSG3-Fc, scFv-GFP binding, at 10 µM, stronger effect = lower value.
Test [14] is described as follows: Nile Red efflux blockade in pump-expressing yeast – validation compound set, multiplex, phenotypic, pilot screen (AID 588506).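 Note: Nile Red retained in cells so higher fluorescence means more efflux inhibition; 0 = negative control wells and 1 = enniatin B 25 µM full block.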 The conditions noted are these: S. cerevisiae pump-expressing triplex, Nile Red efflux flow cytometry; at 10 µM; stronger effect = higher value; the pumps come from Candida albicans.
Test [15] deals with ATP-binding cassette sub-family B member 6 (Homo sapiens) (UniProt Q9NP58). The test can be described thus: blockers of ABCB6-driven porphyrin uptake – K562-ABCB6 cells, flow cytometry, validation set, pilot screen (AID 588550;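 active = inhibition above the screen-wide mean plus 3 SD, about 51%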;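 note: 0% = DMSO wells and 100% = benzethonium chloride 70 µM positive control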). The conditions noted are these: K562-ABCB6 porphyrin accumulation, 1 h, at 10 µM, stronger effect = higher value.
The nature of test [16]: AML differentiation inducers, ER-HoxA9 marrow cells – cell-based, GFP/MAC1 double positive, flow cytometry, validation set, primary screen (AID 588685;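 active = differentiation response of at least 50%, scaled between solvent and reference control, from cells with both markers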;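 note: compound exposure lasts four days before antibody staining and flow analysis; 0% = DMSO wells and 100% = 5 µM fulvestrant positive control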). The conditions noted are these: stronger effect = higher value, normalized: vehicle 0, fulvestrant 100.

Beta-adrenergic receptor kinase 1 (Homo sapiens), sequence (P25098 whole entry, looked up): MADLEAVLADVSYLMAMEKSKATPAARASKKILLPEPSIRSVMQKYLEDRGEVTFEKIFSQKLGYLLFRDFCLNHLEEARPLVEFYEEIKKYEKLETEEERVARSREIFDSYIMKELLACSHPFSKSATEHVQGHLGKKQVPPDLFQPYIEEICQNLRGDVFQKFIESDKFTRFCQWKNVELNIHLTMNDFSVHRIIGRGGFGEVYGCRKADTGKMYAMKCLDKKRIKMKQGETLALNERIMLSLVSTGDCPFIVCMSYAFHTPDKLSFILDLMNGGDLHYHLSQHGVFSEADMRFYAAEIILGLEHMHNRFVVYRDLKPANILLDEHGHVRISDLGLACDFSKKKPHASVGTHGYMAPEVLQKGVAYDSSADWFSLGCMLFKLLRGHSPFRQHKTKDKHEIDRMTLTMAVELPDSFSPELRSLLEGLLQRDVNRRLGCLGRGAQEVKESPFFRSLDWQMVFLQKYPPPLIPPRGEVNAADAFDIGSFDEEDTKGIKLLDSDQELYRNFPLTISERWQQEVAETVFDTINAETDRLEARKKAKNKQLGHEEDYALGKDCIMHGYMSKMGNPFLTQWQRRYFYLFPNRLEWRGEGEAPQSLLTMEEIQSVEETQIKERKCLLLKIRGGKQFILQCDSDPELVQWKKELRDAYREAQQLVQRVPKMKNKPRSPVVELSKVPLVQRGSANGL
Integrin beta-1 (Homo sapiens) + Integrin alpha-4 (Homo sapiens), sequence (P05556 whole entry, looked up): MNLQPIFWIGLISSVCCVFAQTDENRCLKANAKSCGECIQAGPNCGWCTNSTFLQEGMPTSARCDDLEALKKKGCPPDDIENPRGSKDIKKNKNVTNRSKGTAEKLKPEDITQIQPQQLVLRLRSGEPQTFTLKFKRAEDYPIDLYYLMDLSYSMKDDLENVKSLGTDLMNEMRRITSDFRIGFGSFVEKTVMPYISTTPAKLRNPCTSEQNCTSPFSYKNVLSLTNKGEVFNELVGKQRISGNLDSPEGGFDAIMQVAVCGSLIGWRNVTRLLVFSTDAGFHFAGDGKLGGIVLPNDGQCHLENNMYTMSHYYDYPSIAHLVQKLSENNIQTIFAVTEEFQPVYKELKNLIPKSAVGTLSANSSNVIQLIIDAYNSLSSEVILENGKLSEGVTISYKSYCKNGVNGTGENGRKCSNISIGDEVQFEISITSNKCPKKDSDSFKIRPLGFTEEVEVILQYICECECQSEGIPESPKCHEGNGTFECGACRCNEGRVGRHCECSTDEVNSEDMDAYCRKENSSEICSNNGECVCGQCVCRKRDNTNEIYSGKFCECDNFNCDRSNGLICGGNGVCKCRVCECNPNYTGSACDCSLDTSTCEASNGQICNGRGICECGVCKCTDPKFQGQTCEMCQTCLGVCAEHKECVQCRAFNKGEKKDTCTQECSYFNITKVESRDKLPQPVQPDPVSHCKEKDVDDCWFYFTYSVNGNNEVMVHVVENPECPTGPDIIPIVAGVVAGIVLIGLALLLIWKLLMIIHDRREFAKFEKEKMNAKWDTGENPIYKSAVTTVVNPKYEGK
Integrin beta-1 (Homo sapiens) + Integrin alpha-4 (Homo sapiens), sequence (P13612 whole entry, looked up): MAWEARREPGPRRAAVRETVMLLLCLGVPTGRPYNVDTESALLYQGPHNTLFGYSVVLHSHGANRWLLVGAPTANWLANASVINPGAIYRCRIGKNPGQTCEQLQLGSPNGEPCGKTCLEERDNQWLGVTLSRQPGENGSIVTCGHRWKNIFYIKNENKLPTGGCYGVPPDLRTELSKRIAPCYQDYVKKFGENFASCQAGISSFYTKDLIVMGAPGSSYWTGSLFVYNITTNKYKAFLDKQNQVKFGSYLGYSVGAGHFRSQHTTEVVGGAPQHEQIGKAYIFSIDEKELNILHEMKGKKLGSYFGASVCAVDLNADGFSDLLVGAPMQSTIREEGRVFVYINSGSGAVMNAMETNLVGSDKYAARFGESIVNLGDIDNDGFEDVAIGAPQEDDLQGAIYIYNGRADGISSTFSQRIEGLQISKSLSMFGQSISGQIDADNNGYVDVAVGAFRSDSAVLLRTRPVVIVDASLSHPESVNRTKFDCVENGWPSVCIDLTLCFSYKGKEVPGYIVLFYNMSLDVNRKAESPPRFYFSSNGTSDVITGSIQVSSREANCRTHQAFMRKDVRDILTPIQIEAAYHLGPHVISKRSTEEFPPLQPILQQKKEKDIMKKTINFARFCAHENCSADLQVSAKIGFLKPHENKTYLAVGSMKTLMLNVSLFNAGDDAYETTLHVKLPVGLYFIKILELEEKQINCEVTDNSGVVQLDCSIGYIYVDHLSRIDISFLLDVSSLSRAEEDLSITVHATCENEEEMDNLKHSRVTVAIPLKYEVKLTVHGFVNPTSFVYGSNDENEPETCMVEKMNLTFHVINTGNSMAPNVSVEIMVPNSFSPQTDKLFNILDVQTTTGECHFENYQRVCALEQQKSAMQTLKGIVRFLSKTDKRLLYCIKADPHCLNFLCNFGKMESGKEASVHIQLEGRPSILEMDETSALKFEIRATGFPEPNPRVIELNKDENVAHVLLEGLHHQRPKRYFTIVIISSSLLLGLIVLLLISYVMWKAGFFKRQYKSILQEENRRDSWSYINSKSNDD
Beta-2 adrenergic receptor (Homo sapiens), sequence (P07550 whole entry, looked up): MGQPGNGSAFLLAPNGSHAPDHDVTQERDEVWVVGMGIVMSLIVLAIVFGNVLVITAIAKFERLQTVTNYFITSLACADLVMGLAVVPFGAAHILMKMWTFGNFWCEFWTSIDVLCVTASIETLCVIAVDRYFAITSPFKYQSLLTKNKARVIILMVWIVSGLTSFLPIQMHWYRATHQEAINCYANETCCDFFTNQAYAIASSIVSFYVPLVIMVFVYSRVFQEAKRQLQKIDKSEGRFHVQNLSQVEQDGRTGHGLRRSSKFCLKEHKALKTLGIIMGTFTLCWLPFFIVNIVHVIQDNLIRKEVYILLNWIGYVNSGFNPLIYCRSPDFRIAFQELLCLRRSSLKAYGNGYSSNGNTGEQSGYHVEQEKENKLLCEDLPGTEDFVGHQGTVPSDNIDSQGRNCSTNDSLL
ATP-binding cassette sub-family B member 6 (Homo sapiens), sequence (Q9NP58 whole entry, looked up): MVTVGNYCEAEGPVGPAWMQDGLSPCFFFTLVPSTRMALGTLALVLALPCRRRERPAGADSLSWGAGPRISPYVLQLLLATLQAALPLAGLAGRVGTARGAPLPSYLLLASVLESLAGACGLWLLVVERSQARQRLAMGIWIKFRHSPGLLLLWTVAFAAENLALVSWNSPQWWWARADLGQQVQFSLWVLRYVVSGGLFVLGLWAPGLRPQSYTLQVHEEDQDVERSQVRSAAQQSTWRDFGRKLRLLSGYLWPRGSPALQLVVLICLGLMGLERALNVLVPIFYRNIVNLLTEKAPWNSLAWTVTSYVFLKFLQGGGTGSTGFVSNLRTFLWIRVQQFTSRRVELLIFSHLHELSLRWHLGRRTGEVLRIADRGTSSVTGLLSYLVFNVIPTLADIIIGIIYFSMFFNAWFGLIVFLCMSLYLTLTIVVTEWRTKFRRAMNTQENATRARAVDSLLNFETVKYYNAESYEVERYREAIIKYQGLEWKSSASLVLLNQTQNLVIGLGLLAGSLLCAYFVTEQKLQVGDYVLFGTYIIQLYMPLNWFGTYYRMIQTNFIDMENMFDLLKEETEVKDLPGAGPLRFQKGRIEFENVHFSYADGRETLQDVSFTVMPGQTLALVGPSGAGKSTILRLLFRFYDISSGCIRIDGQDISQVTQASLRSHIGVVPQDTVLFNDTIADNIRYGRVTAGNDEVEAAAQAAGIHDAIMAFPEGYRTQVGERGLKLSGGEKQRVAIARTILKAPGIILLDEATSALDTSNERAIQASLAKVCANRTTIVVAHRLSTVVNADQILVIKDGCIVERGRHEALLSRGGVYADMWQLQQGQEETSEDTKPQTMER
AP-2 complex subunit beta (Homo sapiens), sequence (P63010 whole entry, looked up, the tested form may be a part, one chain of several): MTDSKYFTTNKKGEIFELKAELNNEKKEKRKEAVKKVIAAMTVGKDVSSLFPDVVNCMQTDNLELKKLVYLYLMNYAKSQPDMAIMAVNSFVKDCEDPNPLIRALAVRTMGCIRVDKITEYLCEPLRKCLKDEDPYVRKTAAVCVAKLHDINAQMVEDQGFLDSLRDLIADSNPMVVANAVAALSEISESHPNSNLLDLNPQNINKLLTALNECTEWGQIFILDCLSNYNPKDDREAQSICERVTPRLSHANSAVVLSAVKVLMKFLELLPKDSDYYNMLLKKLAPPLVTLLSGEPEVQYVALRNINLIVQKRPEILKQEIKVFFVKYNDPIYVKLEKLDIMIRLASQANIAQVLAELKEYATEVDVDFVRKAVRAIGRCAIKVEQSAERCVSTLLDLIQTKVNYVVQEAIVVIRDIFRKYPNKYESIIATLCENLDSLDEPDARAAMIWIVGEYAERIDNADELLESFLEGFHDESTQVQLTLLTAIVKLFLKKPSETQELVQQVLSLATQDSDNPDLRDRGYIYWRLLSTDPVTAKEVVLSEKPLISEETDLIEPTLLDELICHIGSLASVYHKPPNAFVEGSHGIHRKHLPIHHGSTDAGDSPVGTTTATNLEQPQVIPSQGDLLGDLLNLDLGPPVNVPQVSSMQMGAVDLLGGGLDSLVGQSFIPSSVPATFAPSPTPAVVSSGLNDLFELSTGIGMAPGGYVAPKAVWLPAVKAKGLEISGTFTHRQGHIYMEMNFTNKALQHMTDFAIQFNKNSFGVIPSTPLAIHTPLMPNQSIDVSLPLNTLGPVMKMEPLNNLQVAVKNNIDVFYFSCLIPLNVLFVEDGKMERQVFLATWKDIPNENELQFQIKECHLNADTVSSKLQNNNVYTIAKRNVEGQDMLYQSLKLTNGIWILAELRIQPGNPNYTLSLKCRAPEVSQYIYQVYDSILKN

What is called inhibition is the change of the read-out against control, counted positive when it falls. In the case of `C#C[C@]1(O)CC[C@H]2[C@@H]3CCc4cc(O)ccc4[C@H]3CC[C@@]21C`, the percent of DMSO control GFP in test [1] was 94.4% (inactive). Moreover, the GFP response vs DMSO in test [2] was 109% (inactive); in test [4], 84.7% (inactive). Further, the percent response of DMSO control in [3] is 110% (inactive). The GFP response, % of DMSO in test [5] is 100% (inactive). In addition, in [6], the double positive events came out at 51.2%. For the same molecule, in test [6], the vesicle binding response is 88.7% (inactive). In addition, the inhibition in test [7] is 7.43% (inactive); in test [11] it was 1.36% (inactive); in test [15], 9% (inactive). The superoxide response (% of plate) in test [8] is 76.7% (inactive). In test [9], the aptamer binding inhibition is -5% (inactive). Further, the results for the response in test [10] and in test [12] were -0.6% (inactive) and 2.14% (inactive), respectively. For the same molecule, the binding (% of control) in test [13] was 106% (inactive). Further, in test [14], the efflux inhibition (fraction of control) was 0.19 (inactive). In addition, the differentiation response in test [16] is -3.28% (inactive).
`Cc1cc(C)nc(NS(=O)(=O)c2ccc(N)cc2)n1`: the percent of DMSO control GFP in [1] was 108% (inactive). For the same molecule, the GFP response vs DMSO in test [2] is 98.3% (inactive); in [4] it was 90.1% (inactive). The percent response of DMSO control in [3] is 116% (inactive). For the same molecule, the GFP response, % of DMSO in [5] was 104% (inactive). The double positive events in test [6] is 65.7%. Besides, the vesicle binding response in test [6] was 216% (inactive). Moreover, the inhibition was -5.64% (inactive) in test [7], -9.4% (inactive) in [11] and -1% (inactive) in [15]. The superoxide response (% of plate) in test [8] was 95.6% (inactive). Besides, in [9], the aptamer binding inhibition is 1% (inactive). Also, the response in [10] is -4.61% (inactive); in [12], -1.72% (inactive). In addition, the binding (% of control) in test [13] was 90.1% (inactive). For the same molecule, the efflux inhibition (fraction of control) in [14] is 0.11 (inactive). The differentiation response in test [16] is 6.11% (inactive).
On to `Cc1ccc2c(c1C)NC(C(=O)O)C1CC=CC21` (stereo not drawn), for which the percent of DMSO control GFP in [1] is 102% (inactive). Moreover, the GFP response vs DMSO in test [2] was 97.4% (inactive); in test [4] it was 73.5% (inactive). Also, the percent response of DMSO control in test [3] is 105% (inactive). Moreover, in [5], the GFP response, % of DMSO was 88.5% (inactive). For the same molecule, in test [6], the double positive events was 60.4%. Also, in test [6], the vesicle binding response is 121% (inactive). In addition, the inhibition in [7] is -70% (inactive); in test [11], 11% (inactive); in [15] it was -4% (inactive). In test [8], the superoxide response (% of plate) is 101% (inactive). In [9], the aptamer binding inhibition was 34% (active). The figures for the response in [10] and in test [12] were 62.2% (active) and 2.2% (inactive), respectively. The binding (% of control) in test [13] is 96.8% (inactive). The efflux inhibition (fraction of control) in test [14] is 0.15 (inactive). For the same molecule, the differentiation response in [16] was -4% (inactive).
With `N/C(=N\OC(=O)c1cccc(Br)c1)c1ccncc1`, in test [1], the percent of DMSO control GFP is 103% (inactive). Further, the figures for the GFP response vs DMSO in test [2] and in test [4] were 105% (inactive) and 111% (inactive), respectively. In addition, the percent response of DMSO control in [3] is 106% (inactive). In test [5], the GFP response, % of DMSO is 94.2% (inactive). The same molecule registered a double positive events in [6] of 62.9%. For the same molecule, the vesicle binding response in [6] was 166% (inactive). The inhibition in test [7] is 9.63% (inactive); in test [11], 43.1% (inactive); in [15] it was 8% (inactive). Besides, the superoxide response (% of plate) in test [8] was 106% (inactive). In addition, the aptamer binding inhibition in test [9] was -2% (inactive). Besides, the response in [10] was -7.41% (inactive); in test [12] it was 4.2% (inactive). In addition, in test [13], the binding (% of control) was 100% (inactive). The efflux inhibition (fraction of control) in [14] was -0.115 (inactive). The differentiation response in [16] is -4.57% (inactive).
